# Assay outcomes: PubChem BioAssay, National Center for Advancing Translational Sciences (NCATS)
# Sm TGR block = blocks Schistosoma mansoni thioredoxin glutathione reductase. Q962Y6. purified TGR, DTNB reduction, TNB absorbance 405 nm. Potency, µM (series often up to 114 µM), for inactives: at the highest dose activity change, negative = inhibition, actives largely listed as inhibitors. hit rate 3% among 360,000. AID 485364; further: potency means the concentration at half of the fitted maximal effect; nearly all actives have a fitted effect of over 60% in size
#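 TGR 20 nM + NADPH 100 uM (dispensed conc.), cpd preinc 15 min RT; start with NADPH (500 uM addition) then DTNB (15 mM addition). Kinetic TNB absorbance, 405 nm filter. Four-parameter Hill fit across titration.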
# Vaccinia Venus = inhibitors of vaccinia virus (Venus reporter); Vaccinia virus Venus reporter expression, fluorescence; Potency, µM (titrated, usually from 36.5 µM), inactives show at the top dose activity change, negative = inhibition, usual class: inhibitors; hit rate 0.46% among 330,000; AID 720580; calls by dose curve; tested in A549 cells; further: potency means the concentration at half of the fitted maximal effect; nearly all actives have a fitted effect of over 30% in size
# FMDV antiviral = foot and mouth disease virus antiviral activity. FMDV antiviral cell-based qHTS. Potency, µM (top dose mostly 57.9 µM), for inactives: at the highest dose activity change, negative = inhibition, usual class: inhibitors. hit rate 1.2% among 410,000. AID 1159524; calls by dose curve; tested in HEK293T cells; further: read-out not given here; potency means the concentration at half of the fitted maximal effect; nearly all actives have a fitted effect of over 45% in size
# VACV mCherry inh = vaccinia inhibition (mCherry reporter). Vaccinia virus mCherry reporter infection, fluorescence. Potency, µM (highest dose often 36.5 µM), without a hit: top-dose activity change, negative = inhibition, most hits filed as inhibitors. hit rate 0.63% among 310,000. AID 720579; calls by dose curve; tested in A549 cells; further: potency means the concentration at half of the fitted maximal effect; nearly all actives have a fitted effect of over 35% in size
# HCMV antiviral = inhibitors of human cytomegalovirus | hit rate 4.5% among 410,000 | activity change, negative = inhibition, % at 57.5 µM | HFF cells, HCMV-luciferase reporter, 72 h; stronger effect = lower value; in the data active means activity change below about -60%; inconclusive means no clear call, values can overlap the other calls; inactive means above about -39%
#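 HFF cells seeded 16 h at 37C, treated with compounds, infected with luciferase-reporter HCMV at MOI 1 PFU/cell; luciferase read at 72 h post infection, normalized to buffer-only and Salinomycin controls.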
# HCV inhibitor = HCV inhibition; Huh7.5.1 HCVcc-Cre infection, luciferase reporter, 44 h; Potency, µM (highest dose often 41.8 µM), for the others: top-dose activity change, negative = inhibition, usual class: inhibitors; hit rate 3.4% among 340,000; further: potency means the concentration at half of the fitted maximal effect
#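 Antiviral activity was scored by luciferase reporter output from cells infected with HCVcc-Cre (~0.5 moi) in presence of compound, 44 h infection period, cells seeded 1,000/well 4 h prior.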
# Starred values were filed as active, the others as inactive; i = inactive; ? = inconclusive; · = no result shown; [ ] = remark or other dose. Sampled rows, rich in hits. Any-hit rate of the full collection: about 9.3%. Unless noted, the call rests on the fitted dose curve; in most records, active means well fitted curve in the direction sought with a large enough effect; inconclusive means small, poorly fitted or top-dose-only effect, or another doubt; inactive means no such curve, though single readings can be large; an effect the other way counts as inactive or inconclusive. On the % scale 0 is the no-effect control and ±100 the full control effect.
SMILES,Sm TGR block,Vaccinia Venus,FMDV antiviral,VACV mCherry inh,HCMV antiviral,HCV inhibitor
Cc1ccc(C)c(Nc2nc3c(S(=O)(=O)c4ccc(Br)cc4)nnn3c3ccsc23)c1,-4%,?,-16%,?,-95*,·
COc1ccc(C(=O)NCC(c2ccco2)S(=O)(=O)c2cccs2)cc1 (stereo unspecified),8.9µM*,-3%,12%,-9%,12,·
CO[C@@]1(NC(=O)C2SC(=C(C(N)=O)C(=O)O)S2)C(=O)N2C(C(=O)O)=C(CSc3nnnn3C)CS[C@@H]21 (stereo partly specified),40µM*,-11%,-10%,i,25,6%
CSCCC(NC(=O)c1ccco1)C(=O)NCCc1ccc(Cl)cc1 (stereo unspecified),·,-10%,-19%,i,7,-11%
CN1/C(=C\C(=O)C(F)F)C(C)(C)c2ccccc21,2%,-14%,?,·,10,16%
CC1=NOC(=O)/C1=C\c1ccc(-c2cccc(Cl)c2)o1,-4%,-40%,40µM*,?,·,?
CC(=O)c1c(C)[nH]c(-c2ccccc2)nc1=S,12%,4%[7.34 µM],17%,i[7.34 µM],35,11%
O=C(NC(=C(Cl)Cl)S(=O)(=O)c1ccc(Cl)cc1)c1ccccc1,3.5µM*,·,28µM*,·,?,?
CC1(Cc2cc(Cl)ccc2C(F)(F)F)C(=O)Nc2ccc(-c3ccc(F)c(Cl)c3)cc21 (stereo unspecified),·,-30%,0%,i,-63*,·
COc1cc(-c2noc(C)c2C#Cc2ccc(N)cc2)cc(OC)c1OC,-15%,?,10%,-30%,-19,2.2µM*
Cc1nnc(SCC(=O)Nc2cc(S(=O)(=O)N3CCCC3)ccc2Cl)n1C1CC1,-18%,·,0%,·,10,1%
Cc1ccccc1Nc1c(-c2cccnc2)nc2ccccn12,12%,-19%,-27%,?,?,-19%
Cc1ccccc1OCC(=O)N(Cc1ccc(N(C)C)cc1)CC1CCCO1 (stereo unspecified),0%,-14%,4%,-15%,-63*,·
C/C(=N\OCC(=O)OC(C)C(=O)Nc1ccc(C)c(S(=O)(=O)N2CCOCC2)c1)c1ccc2c(c1)OCO2 (stereo unspecified),·,·,11%,·,0,3%
CC(=O)Nc1nc2c(ncn2COCCOC(C)=O)c(=O)[nH]1,0%,·,·,·,·,6%
Cc1ccc(C(=O)O/N=C(\N)Cc2cccs2)cc1[N+](=O)[O-],0%,·,16%,·,49,16%
CCc1c(C)c(C#N)c2nc3ccccc3n2c1Cl,11µM*,·,·,·,·,?
C/C(=N/NC(=O)CNC(=O)C1COc2ccccc2O1)c1ccc2c(c1)OCCO2 (stereo unspecified),36%,-2%,0%,0%,-73*,-30%
CC(C)n1c(SCC(=O)c2ccc3c(c2)OCCO3)nc2c1c(=O)n(C)c(=O)n2C,-8%,6%,·,-7%,-19,13µM*
CCOC(=O)CCCCC(=O)c1[nH]c(=O)[nH]c1Cn1cnc2ccccc21,16µM*,1%,13%,-22%,47,6%
CCN1CCCC1CNC(=O)c1ccccc1Cl (stereo unspecified),-2%,-1%,-24%,·,-31,9%
O=C(Nc1ccccn1)c1ccc(-c2ccccc2)cc1,10%,-14%,-68%,7%,-78*,10µM*
Cc1ccc(NS(=O)(=O)c2ccc(NC(=O)c3ccc(Br)o3)cc2)c(C)c1,-1%,-20%,?,?,-31,13µM*
CC(C)(C)c1csc(NNC(=O)c2ccc(Cl)cc2)n1,-12%,?,1%,7.1µM*,-4,?
O=C1CC(N2CCOCC2)C(=O)N1c1ccc(Cl)cc1 (stereo unspecified),22µM*,-3%,-14%,-10%,-2,0%
SMILES,Sm TGR block,Vaccinia Venus,FMDV antiviral,VACV mCherry inh,HCMV antiviral,HCV inhibitor
Cc1ccc(N(CC(O)Cn2c3ccccc3c3ccccc32)S(=O)(=O)c2ccc(F)cc2)cc1 (stereo unspecified),-9%,-3%[7.34 µM],?,-1%[7.34 µM],-92*,·
COc1cccc(C2C(C#N)=C(N)Oc3cc(C)n(Cc4ccccn4)c(=O)c32)c1OC (stereo unspecified),-16%,-2%,-22%,·,52,15%
COc1ccc(CCNC(=O)CSCc2n[nH]c(=O)[nH]2)cc1OC,-6%,·,-5%,·,-5,3%
O=C(O)/C=C/C(=O)Nc1ccccc1SC(F)(F)F,8.9µM*,-18%,-17%,-4%,-1,10%
CC(O)(c1ccc(F)c(F)c1)c1nc(-c2ccncc2)cs1 (stereo unspecified),·,-27%,0%,-17%,-31,·
O=C(NC(=S)Nc1ccc(S(=O)(=O)Nc2nccs2)cc1)c1cccnc1,13µM*,6%,86%,3%,-24,12%
CC(=O)c1c(C)[nH]c(C(=O)CSc2ccc(F)cc2)c1C,3%,-19%,12%,i,?,13µM*
CCc1cccc(NC(=O)CSC2=Nc3ccccc3N=C(c3ccc(F)cc3)C2)c1,0%,-14%,-23%,-11%,-35,·
O=C(O)c1ccc(-n2nnnc2SCc2cccc(Br)c2)cc1,-15%,-5%,-10%,i,?,8%
C#CCN1C(=O)C(O)(CC(=O)c2ccc(OC)c(OC)c2)c2cc(Br)ccc21 (stereo unspecified),-12%,-12%,3%,-10%,-62*,·
CCN(CC)S(=O)(=O)c1cc(NC(=O)CNc2cccc(S(=O)(=O)N3CCCC3)c2)ccc1C,3%,?,?,-26%,·,0.56µM*
COc1cc(C(=O)NCC(=O)OCCN2C(=O)c3ccccc3C2=O)cc(OC)c1OC,-21%,-23%,-1%,i,44,?
CCCc1[nH]nc2c1C(Cc1ccccc1)C(C#N)=C(N)O2 (stereo unspecified),?,·,-7%,·,-35,17%
O=c1cc(-c2ccc(O)cc2)oc2c(O)c(O)c(O)c(O)c12,4µM*,-26%,-11%,-29%,-33,34%
O=c1c2ccccc2oc2cc(C#Cc3ccccn3)ccc12,·,-8%,-15%,5%,-28,21%
CSc1ccc(/C=N/NC(=O)CNc2cccc3ccccc23)cc1,5%,-14%,-5%,-15%,2,2%
CC(NC(=O)Cn1cccc1C(=O)c1ccccc1)c1ccccc1 (stereo unspecified),-5%,·,23%,·,-39,-6%
COC(=O)c1cc(Br)c(=O)n(CCc2ccccc2)c1,-15%,-6%,-15%,·,-103*,8%
CCCCCc1ccc(CC(=O)Nn2c(C)nc3ccccc3c2=O)cc1,2%,-25%,·,-30%,-69*,?
CCOc1ccc(-c2nnc(SCC(=O)N3CCNC3=O)o2)cc1,7%,·,40%,·,0,-28%
COc1ccc(CN2CCCCCC2)cc1,18%,-3%,-5%,i,-2,-8%
C#CCOc1c(Br)cc(/C=N/O)cc1OCC,-24%,-11%,-27%,·,?,2.2µM*
